From PubChem BioAssay (NCI)
The panel holds about 83,000 compounds, 20% with a hit somewhere; the sample as a whole holds those more often.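 48-hour exposure, single concentration, 96-well plates; percent growth endpoint where 0 means no net growth. Active: below 10.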 Active and inactive are the calls of the source.

Key:
Assay in all cases: NCI-60 one-dose screen, 48 h (100 = growth as untreated, 0 = no growth, -100 = all killed)
Conditions in all cases: 10 µM unless noted
BT-549 breast = system: BT-549 breast
MDA-MB-435 melanoma = system: MDA-MB-435 melanoma
SW-620 colon = system: SW-620 colon
MCF7 breast = system: MCF7 breast
HCT-116 colon = system: HCT-116 colon
HCC-2998 colon = system: HCC-2998 colon
KM12 colon = system: KM12 colon

Measured: growth

COc1cc2c(cc1OCCCCCn1c(-c3ccc(OCc4ccccc4)cc3)nc3cc(N4CCOCC4)ccc31)N=C[C@@H]1CCCN1C2=O
active: BT-549 breast 1.75% | MDA-MB-435 melanoma -9.74% | SW-620 colon 0% | MCF7 breast -3.99% | HCT-116 colon 2.97% | HCC-2998 colon 4.97% | KM12 colon -26.7%

COc1ccc(C2CC(c3ccc(OC)c(OC)c3)=NN2C(=O)c2cc(OC)c(OC)c(OC)c2)c(OC)c1 (centres undefined)
active: MDA-MB-435 melanoma 3.86%
inactive: BT-549 breast 63.2% | SW-620 colon 62.2% | MCF7 breast 35.1% | HCT-116 colon 68.7% | HCC-2998 colon 96.5% | KM12 colon 61.5%

CCOc1cc(C(C)(C)C)ccc1C1=N[C@H](c2ccc(Cl)cc2)[C@H](c2ccc(Cl)cc2)N1C(=O)N1CCN(CC#Cc2cccc3c2CN([C@@H]2CCC(=O)NC2=O)C3=O)CC1
active: MCF7 breast 8.49%
inactive: BT-549 breast 22.9% | MDA-MB-435 melanoma 33.6% | SW-620 colon 26.9% | HCT-116 colon 17.8% | HCC-2998 colon 25.3% | KM12 colon 26.3%

CN(C)c1cccc2c(S(=O)(=O)N[C@H]3CC[C@H]4[C@@H]5CCc6cc(O)ccc6[C@H]5CC[C@]34C)cccc12
inactive: BT-549 breast 35.9% | SW-620 colon 24.8% | MCF7 breast 12.9% | HCT-116 colon 13.1% | HCC-2998 colon 60.6% | KM12 colon 18.5%
active: MDA-MB-435 melanoma -46.4%

COc1ccc(-c2cc(C(=O)Nc3nc4cc(C)c(C)cc4s3)nc3cc(-c4ccccc4)nn23)cc1OC
inactive: BT-549 breast 122% | MDA-MB-435 melanoma 96.8% | SW-620 colon 47.3% | MCF7 breast 99% | HCT-116 colon 108% | HCC-2998 colon 99.7% | KM12 colon 112%

CCn1c2ccccc2c2ccc(C(C)=O)cc21
inactive: BT-549 breast 96.9% | MDA-MB-435 melanoma 104% | SW-620 colon 114% | MCF7 breast 102% | HCT-116 colon 105% | HCC-2998 colon 108% | KM12 colon 115%

CCN1C[C@@H](C)n2c(c(O)c3c(=O)n(Cc4ccc(F)c(Cl)c4)nc(C(=O)NC)c32)C1=O
inactive: MDA-MB-435 melanoma 27.4% | SW-620 colon 21.1% | MCF7 breast 53.6% | HCT-116 colon 16.3% | HCC-2998 colon 14.7% | KM12 colon 21%
active: BT-549 breast 9.6%

COc1ccc2c(c1)C(=O)/C(=C/c1cccc(OCC(=O)c3ccccc3)c1)CC2
inactive: BT-549 breast 39.2% | MDA-MB-435 melanoma 41.1% | SW-620 colon 66% | MCF7 breast 48.7% | HCT-116 colon 72.1% | HCC-2998 colon 96.4% | KM12 colon 91.5%

COc1ccc(Cn2c(NCCCN(C)C)nc(=O)n(Cc3ccc(F)cc3)c2=O)cc1
inactive: BT-549 breast 92.5% | MDA-MB-435 melanoma 102% | SW-620 colon 100% | MCF7 breast 87.9% | HCT-116 colon 93.8% | HCC-2998 colon 101% | KM12 colon 99.8%

CCCC[N+](CCCC)=c1ccc2nc3c(C)cc(N(CC)CC)cc3sc-2c1
inactive: HCC-2998 colon 24.4%
active: BT-549 breast 2.12% | MDA-MB-435 melanoma -88.1% | SW-620 colon -71.9% | MCF7 breast -50% | HCT-116 colon -24.7% | KM12 colon 0.608%

O=C(Cn1ccnc1)NC(c1ccccc1)c1ccccc1
inactive: BT-549 breast 105% | MDA-MB-435 melanoma 99.4% | SW-620 colon 106% | MCF7 breast 100% | HCT-116 colon 106% | HCC-2998 colon 97.6% | KM12 colon 103%

CC/C(=C\c1ccc(N(C)C)cc1)c1nc2ccccc2c(=O)[nH]1
inactive: BT-549 breast 60.3% | MDA-MB-435 melanoma 108% | SW-620 colon 120% | MCF7 breast 98.2% | HCT-116 colon 108% | HCC-2998 colon 93% | KM12 colon 119%

CN(C)c1ccc(/C=C(\C#N)c2nc3ccccc3c(=O)[nH]2)cc1
inactive: BT-549 breast 87.9% | MDA-MB-435 melanoma 86.7% | SW-620 colon 82.6% | MCF7 breast 73.5% | HCT-116 colon 76.9% | HCC-2998 colon 84.8% | KM12 colon 79.9%

COC(=O)CCC1=C(CC(=O)OC)C(C)=N/C1=C\c1[nH]c(-c2ccc[nH]2)cc1OC
inactive: BT-549 breast 52.3% | MDA-MB-435 melanoma 17.3% | SW-620 colon 21.5% | HCC-2998 colon 33.7% | KM12 colon 28.1%
active: MCF7 breast 3.83% | HCT-116 colon 9.33%

Nc1ccc(C2=NN(c3ccccc3)C(c3ccc(Cl)cc3)C2)cc1 (centres undefined)
active: HCT-116 colon -57.3%
inactive: BT-549 breast 70.4% | MDA-MB-435 melanoma 49.9% | SW-620 colon 41.2% | MCF7 breast 14.5% | HCC-2998 colon 76.8% | KM12 colon 18.3%

COc1cc(/C=C/C(=O)c2ccc(F)cc2)ccc1OCCCCCOc1cc2c(cc1OC)C(=O)N1CCCC1C=N2 (centres undefined)
active: BT-549 breast -58% | MDA-MB-435 melanoma -87.5% | SW-620 colon -46.6% | HCT-116 colon -23.9% | KM12 colon -63.4%
inactive: MCF7 breast 16%

COc1cc(/C=C/C(=O)c2c(-c3ccc(Cl)cc3)nc3sc(C)nn23)cc(OC)c1OC
inactive: BT-549 breast 79.3% | MDA-MB-435 melanoma 73.9% | SW-620 colon 59.6% | MCF7 breast 38.1% | HCT-116 colon 50.2% | KM12 colon 73.6%

OCc1nnn(-c2ccccc2)c1CO
inactive: BT-549 breast 157% | MDA-MB-435 melanoma 114% | SW-620 colon 105% | MCF7 breast 106% | HCT-116 colon 105% | HCC-2998 colon 119% | KM12 colon 116%
